Measured values: PubChem BioAssay (EPA / NIEHS)
Activity calls are given as the source filed them. The calls were made as follows: active = hit-call score of the fitted dose curve at least 0.9, where 1 is the maximum; inactive = score below 0.9.

How the values were obtained:
[1] = read-out: TIMP metallopeptidase inhibitor 2 (TIMP2), TIMP2 (gene 7077); test: BSK_KF3CT_TIMP2: BioMAP Diversity Plus: KF3CT Assay for TIMP metallopeptidase inhibitor 2 (TIMP2) Biomarker Activity (AID 2283071); settings: primary human keratinocytes with fibroblasts; actives raise or lower the signal
How it was run: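 Cells: human keratinocytes co-cultured with foreskin fibroblasts. Treat with chemical, 24 h. Measure TIMP-2 by ELISA; fit curves bidirectionally vs DMSO baseline.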

[2] = read-out: Transforming growth factor beta 1 (TGFb1), TGFB1 (gene 7040); test: BSK_KF3CT_TGFb1: BioMAP Diversity Plus: KF3CT Assay for Transforming growth factor beta 1 (TGFb1) Biomarker Activity (AID 2283072); settings: primary human keratinocytes with fibroblasts; actives raise or lower the signal
How it was run: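 Primary human skin cells (keratinocytes, foreskin fibroblasts) were co-cultured, exposed to test chemical and sampled at 24 h. TGF-b1 levels were measured by ELISA and fitted bidirectionally relative to DMSO.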

[3] = read-out: C-C motif chemokine 2 (Homo sapiens) (UniProt P13500); test: BSK_KF3CT_MCP1: BioMAP Diversity Plus: KF3CT Assay for Monocyte Chemoattractant Protein 1 (MCP1/CCL2) Biomarker Activity (AID 2283073); settings: primary human keratinocytes with fibroblasts; actives raise or lower the signal
How it was run: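 Human keratinocyte–foreskin fibroblast co-culture; MCP-1 measured by ELISA 24 h after dosing. Bidirectional fit vs DMSO; cytotoxicity tracked by SRB total protein in parallel cultures.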

[4] = read-out: urokinase plasminogen activator (uPA), PLAU (gene 5328); test: BSK_KF3CT_uPA: BioMAP Diversity Plus: KF3CT Assay for urokinase plasminogen activator (uPA) Biomarker Activity (AID 2283075); settings: primary human keratinocytes with fibroblasts; actives raise or lower the signal
How it was run: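 Primary human keratinocyte/foreskin fibroblast co-culture exposed to chemical; uPA measured by ELISA at 24 h. Bidirectional fit versus DMSO, with parallel SRB total-protein staining for cytotoxicity.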

CD40, CD40 (gene 958) [5] = test: BSK_LPS_CD40: BioMAP Diversity Plus: LPS Assay for CD40 Biomarker Activity (AID 2283076); settings: primary human HUVEC with PBMC; actives raise or lower the signal
How it was run: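 HUVEC plus PBMC co-culture stimulated with LPS; CD40 quantified by ELISA 24 h after compound dosing. Fitting was bidirectional relative to DMSO. SRB staining of parallel cultures flagged overt cytotoxicity.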

[6] = read-out: E-selectin (Homo sapiens) (UniProt P16581); test: BSK_LPS_Eselectin: BioMAP Diversity Plus: LPS Assay for Eselectin Biomarker Activity (AID 2283077); settings: primary human HUVEC with PBMC; actives raise or lower the signal
How it was run: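 Human umbilical vein endothelial cells co-cultured with PBMC under LPS stimulation; cell-surface E-selectin measured by ELISA 24 h after dosing. Change in either direction versus DMSO, with SRB total-protein staining in parallel cultures for cytotoxicity.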

[7] = read-out: Interleukin-8 (IL8), CXCL8 (gene 3576); test: BSK_LPS_IL8: BioMAP Diversity Plus: LPS Assay for Interleukin-8 (IL8) Biomarker Activity (AID 2283078); settings: primary human HUVEC with PBMC; actives raise or lower the signal
How it was run: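 Human umbilical vein endothelial cells co-cultured with PBMC, LPS-stimulated, exposed to compound for 24 h. IL-8 quantified by ELISA; fitted in both directions against DMSO, with SRB total-protein staining of parallel cultures for cytotoxicity.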

[8] = BSK_LPS_SRB: Viability Assessment in the BioMAP Diversity Plus: LPS Assay (AID 2283079); settings: primary human HUVEC with PBMC;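 also: total protein by sulforhodamine B absorbance as a cytotoxicity measure; measured one day after compound addition; fitted in both directions against DMSO so loss or gain of signal counts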
How it was run: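 Co-culture of human umbilical vein endothelial cells and PBMC, read 24 h after dosing. Total protein by 0.1% SRB staining after 10% TCA fixation, absorbance at 560 nm; bidirectional fit against DMSO.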

[9] = read-out: Interleukin-1 alpha (IL1a), IL1A (gene 3552); test: BSK_LPS_IL1a: BioMAP Diversity Plus: LPS Assay for Interleukin-1 alpha (IL1a) Biomarker Activity (AID 2283080); settings: primary human HUVEC with PBMC; actives raise or lower the signal
How it was run: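 Human umbilical vein endothelial cells co-cultured with PBMC and stimulated with LPS; IL-1a measured by ELISA 24 h after dosing. Bidirectional fitting against DMSO; cytotoxicity checked by SRB staining in parallel cultures.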

[10] = read-out: Monocyte Chemoattractant Protein-1 (MCP1), CCL2 (gene 6347); test: BSK_LPS_MCP1: BioMAP Diversity Plus: LPS Assay for Monocyte Chemoattractant Protein-1 (MCP1) Biomarker Activity (AID 2283081); settings: primary human HUVEC with PBMC; actives raise or lower the signal;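 as to AC50: secreted MCP-1 protein quantified by ELISA in culture supernatant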
How it was run: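 Human umbilical vein endothelial cells co-cultured with PBMC, LPS-stimulated; secreted MCP-1 measured by ELISA 24 h after compound addition. Bidirectional curve fitting against DMSO baseline; SRB total-protein staining in parallel cultures for cytotoxicity.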

[11] = BSK_LPS_PGE2: BioMAP Diversity Plus: LPS Assay for Prostaglandin E2 (PGE2) Biomarker Activity (AID 2283082); settings: primary human HUVEC with PBMC; actives raise or lower the signal;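 as to AC50: secreted prostaglandin E2 measured by ELISA in LPS-stimulated co-culture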
How it was run: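 LPS-activated HUVEC/PBMC co-culture; cmpd dosed, 24 h; PGE2 by ELISA; bidirectional fit vs DMSO; SRB (0.1%, TCA-fixed, 560 nm) in parallel plates for overt cytotox.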

[12] = read-out: Macrophage colony-stimulating factor (MCSF), CSF1 (gene 1435); test: BSK_LPS_MCSF: BioMAP Diversity Plus: LPS Assay for Macrophage colony-stimulating factor (MCSF) Biomarker Activity (AID 2283083); settings: primary human HUVEC with PBMC; actives raise or lower the signal
How it was run: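 HUVEC–PBMC co-culture, M-CSF measured by ELISA 24 h after chemical dosing. Fitted in both directions relative to DMSO as negative control; overt cytotoxicity assessed by SRB total-protein staining in parallel cultures.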

[13] = read-out: Tumor necrosis factor (Homo sapiens) (UniProt P01375); test: BSK_LPS_TNFa: BioMAP Diversity Plus: LPS Assay for Tumour Necrosis Factor alpha (TNFa) Biomarker Activity (AID 2283085); settings: primary human HUVEC with PBMC; actives raise or lower the signal
How it was run: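 Read-out is ELISA of TNFa in primary human endothelial cell–PBMC co-cultures at 24 h after compound. Activity in either direction was fitted against DMSO.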

[14] = read-out: Vascular cell adhesion molecule 1 (VCAM1), VCAM1 (gene 7412); test: BSK_LPS_VCAM1: BioMAP Diversity Plus: LPS Assay for Vascular cell adhesion molecule 1 (VCAM1) Biomarker Activity (AID 2283086); settings: primary human HUVEC with PBMC; actives raise or lower the signal
How it was run: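 HUVEC + PBMC co-culture, LPS system; compound 24 h; VCAM-1 by ELISA; bidirectional fit vs DMSO control; parallel SRB (0.1%, TCA-fixed, 560 nm) for cytotoxicity.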

CD38, CD38 (gene 952) = test: BSK_SAg_CD38: BioMAP Diversity Plus: SAg Assay for CD38 Biomarker Activity (AID 2283087); settings: primary human HUVEC with PBMC; actives raise or lower the signal
How it was run: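 Human HUVEC plus PBMC co-culture stimulated with superantigen; CD38 measured by ELISA 24 h after chemical dosing. Fluorescence read-out, bidirectional fit against DMSO; cytotoxicity tracked in parallel by SRB and Alamar Blue.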

CD40, CD40 (gene 958) [15] = test: BSK_SAg_CD40: BioMAP Diversity Plus: SAg Assay for CD40 Biomarker Activity (AID 2283088); settings: primary human HUVEC with PBMC; actives raise or lower the signal
How it was run: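 HUVEC plus PBMC co-culture, superantigen-activated, with CD40 read by ELISA 24 h after dosing. Curves fitted in both directions against DMSO. Overt cytotoxicity checked by parallel SRB total-protein staining.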

CD69, CD69 (gene 969) = test: BSK_SAg_CD69: BioMAP Diversity Plus: SAg Assay for CD69 Biomarker Activity (AID 2283089); settings: primary human HUVEC with PBMC; actives raise or lower the signal;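 as to AC50: cell surface CD69 protein quantified by ELISA with fluorescence detection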
How it was run: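 ELISA, fluorescence read-out: CD69 on human umbilical vein endothelial cell + PBMC co-culture, 24 h post-dosing. Gain or loss of signal fitted bidirectionally against DMSO baseline.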

[16] = read-out: Monocyte Chemoattractant Protein-1 (MCP1), CCL2 (gene 6347); test: BSK_SAg_MCP1: BioMAP Diversity Plus: SAg Assay for Monocyte Chemoattractant Protein-1 (MCP1) Biomarker Activity (AID 2283090); settings: primary human HUVEC with PBMC; actives raise or lower the signal
How it was run: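 MCP-1 levels in the endothelial–PBMC SAg co-culture were quantified by ELISA at 24 h post-dosing; both increases and decreases versus DMSO scored. Cytotoxicity monitored by SRB total protein in parallel cultures.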

[17] = read-out: Tissue Factor, F3 (gene 2152); test: BSK_LPS_TissueFactor: BioMAP Diversity Plus: LPS Assay for Tissue Factor Biomarker Activity (AID 2283084); settings: primary human HUVEC with PBMC; actives raise or lower the signal
How it was run: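 Human umbilical vein endothelial cells co-cultured with PBMC were dosed with compound. Cell-surface CD142 was measured by ELISA 24 h later. Activity was fitted bidirectionally against DMSO, with SRB total-protein staining in parallel cultures for cytotoxicity.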

Measured: AC50

Sequence of E-selectin (Homo sapiens) (P16581 whole entry, looked up): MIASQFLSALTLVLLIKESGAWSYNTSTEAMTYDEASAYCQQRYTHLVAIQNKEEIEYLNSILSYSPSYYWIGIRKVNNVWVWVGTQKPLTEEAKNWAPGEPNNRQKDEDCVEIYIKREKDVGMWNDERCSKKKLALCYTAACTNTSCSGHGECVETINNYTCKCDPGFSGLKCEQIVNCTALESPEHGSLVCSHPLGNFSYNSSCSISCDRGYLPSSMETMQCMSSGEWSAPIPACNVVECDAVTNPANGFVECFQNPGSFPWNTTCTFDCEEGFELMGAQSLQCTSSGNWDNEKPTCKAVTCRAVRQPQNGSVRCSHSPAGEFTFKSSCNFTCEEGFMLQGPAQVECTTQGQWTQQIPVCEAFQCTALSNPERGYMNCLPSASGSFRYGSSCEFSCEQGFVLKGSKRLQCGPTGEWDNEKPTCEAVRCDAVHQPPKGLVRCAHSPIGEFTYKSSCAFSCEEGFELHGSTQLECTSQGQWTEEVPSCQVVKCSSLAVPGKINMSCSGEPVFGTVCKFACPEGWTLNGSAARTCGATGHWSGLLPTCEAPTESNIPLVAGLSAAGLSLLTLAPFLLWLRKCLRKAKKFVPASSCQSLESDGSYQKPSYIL
Sequence of Tumor necrosis factor (Homo sapiens) (P01375 whole entry, looked up): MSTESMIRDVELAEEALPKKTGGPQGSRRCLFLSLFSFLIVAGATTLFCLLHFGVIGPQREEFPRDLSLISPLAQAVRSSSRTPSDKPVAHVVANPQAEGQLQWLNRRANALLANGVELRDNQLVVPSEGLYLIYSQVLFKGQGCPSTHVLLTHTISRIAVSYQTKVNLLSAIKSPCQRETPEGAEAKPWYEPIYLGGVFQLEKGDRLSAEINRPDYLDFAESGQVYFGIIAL

CCCCOC(=O)c1ccc(O)cc1
active: [11] 20 µM
not listed: [17]
inactive: all other assays above

CCOC(=O)O[C@H](C)OC(=O)c1ccc2c(c1)cc(C(=O)NC1CCN(C(C)C)CC1)n2Cc1cc(-c2ccc(Cl)s2)on1
active: [1] 7.43 µM | [2] 6.7 µM | [3] 5.86 µM | [4] 8.14 µM | CD40, CD40 (gene 958) [5] 6.74 µM | [6] 10.4 µM | [7] 6.76 µM | [8] 5.61 µM | [10] 8.72 µM | [11] 7.65 µM | [12] 6.43 µM | [13] 10.1 µM | [14] 6.25 µM | CD38, CD38 (gene 952) 7.17 µM | CD40, CD40 (gene 958) [15] 6.99 µM | CD69, CD69 (gene 969) 6.44 µM | [16] 7.11 µM

Cc1ccc(C(C)C)cc1
not listed: [4] | [16] | [17]
inactive: all other assays above

Cc1occc1C(=O)Nc1ccc(C(=O)N2CCC(F)(F)/C(=C\C(=O)N3CCC(N4CCCCC4)CC3)c3ccccc32)cc1
not listed: [4] | [8] | [9]
inactive: all other assays above

Oc1ccccc1
not listed: [9] | [16]
inactive: all other assays above

C[C@]12CC[C@@H]3c4ccc(O)cc4CC[C@H]3[C@@H]1CCC2=O
active: [6] 0.122 µM
not listed: [4] | [16] | [17]
inactive: all other assays above

CCCC(=O)OCCC(C)C
not listed: [9]
inactive: all other assays above

CC/C(=C(/CC)c1ccc(O)cc1)c1ccc(O)cc1
active: [1] 29.1 µM | [2] 5.87 µM | [3] 11.2 µM | [4] 29.3 µM | CD40, CD40 (gene 958) [5] 20 µM | [6] 30.3 µM | [7] 37 µM | [8] 25.4 µM | [9] 29.7 µM | [10] 33.9 µM | [11] 20 µM | [12] 15.2 µM | [13] 32.3 µM | [14] 26.8 µM | CD38, CD38 (gene 952) 19 µM | CD40, CD40 (gene 958) [15] 17.8 µM | CD69, CD69 (gene 969) 25.1 µM

Cc1cc(F)ccc1-c1cc(N2CC[C@@H](O)[C@H]2CO)ncc1N(C)C(=O)C(C)(C)c1cc(C(F)(F)F)cc(C(F)(F)F)c1
inactive: [11]
active: [1] 12.4 µM | [2] 25.1 µM | [3] 14.9 µM | CD40, CD40 (gene 958) [5] 8.65 µM | [6] 11.3 µM | [7] 10.8 µM | [8] 11.3 µM | [10] 10.8 µM | [12] 10.8 µM | [13] 10.7 µM | [14] 11.2 µM | CD38, CD38 (gene 952) 10.2 µM | CD40, CD40 (gene 958) [15] 9.9 µM | CD69, CD69 (gene 969) 10.5 µM

c1ccc2ccccc2c1
not listed: [16] | [17]
inactive: all other assays above

CCCCCCCCOC(=O)c1cc(O)c(O)c(O)c1
active: [1] 13.2 µM | [2] 8.45 µM | [3] 27.4 µM | [4] 18.2 µM | [6] 36.6 µM | [7] 24.6 µM | [8] 25.6 µM | [9] 20 µM | [10] 26.7 µM | [11] 5.32 µM | [12] 31.9 µM | [17] 32.4 µM | [13] 32.3 µM | [14] 30.6 µM | CD38, CD38 (gene 952) 13.1 µM | CD40, CD40 (gene 958) [15] 14.8 µM | CD69, CD69 (gene 969) 16.6 µM

O=C1O[C@H]([C@@H](O)CO)C(O)=C1O
not listed: [4]
inactive: all other assays above

Cc1cn([C@H]2C[C@H](N=[N+]=[N-])[C@@H](CO)O2)c(=O)[nH]c1=O
not listed: [4] | [9] | [16] | [17]
inactive: all other assays above

COc1ccc2cc(S(=O)(=O)N[C@H](CC(=O)N[C@H](Cc3ccc(CN4[C@H](C)CCC[C@@H]4C)cc3)C(=O)N(C)C(C)C)c3ccc4c(c3)OCO4)ccc2c1
active: [1] 27.6 µM | CD40, CD40 (gene 958) [5] 11.6 µM | [6] 31.3 µM | [7] 5.7 µM | [8] 15.5 µM | [10] 23.1 µM | [11] 31.1 µM | [12] 19.1 µM | [13] 33.6 µM | [14] 11.3 µM | CD38, CD38 (gene 952) 26.2 µM | CD40, CD40 (gene 958) [15] 24 µM | CD69, CD69 (gene 969) 24.5 µM | [16] 19.1 µM
inactive: [2] | [3]
